Source: ChEMBL document CHEMBL4513216, “Probing the Open Global Health Chemical Diversity Library for Multistage-Active Starting Points for Next-Generation Antimalarials” (ACS Infect Dis, 2020)
Out of some 69,000 compounds screened, about 8,600 (12%) showed an effect of 50% or more. The list comes from a sample in which strong results are over-represented; it also holds similar structures and randomly drawn compounds.

What follows are compounds tested on Plasmodium berghei (assay: Screen against P. berghei liver stage (PbLuc), transformed with Luciferase, at 10uM). Settings: tested at 10 uM.
Format: functional, HepG2
Compound `CN(CCSc1ccccc1)C(=O)C(c1cccnc1)N1CCOCC1` (centres undefined) has an INHIBITION of 19.4%.
For `CCc1cccc(N2CCC(NC(=O)C3CCC3)CC2)c1`, the INHIBITION was 64.7%.
`Cc1cc(C(=O)N2CCC3(CCN3Cc3ccc(F)cc3)C2)no1` (centres undefined) gave an INHIBITION of -6.05%.
With `O=C(NCCCn1cccn1)C1(c2ccccc2)CCOCC1` the INHIBITION was 16.8%.
Work on `CCc1nc(CN(CC(N)=O)C(C)C)cs1` yielded an INHIBITION of 22.5%.
Work on `O=C1NC2(CCN(CC(=O)N3CCOCC3)CC2)Nc2ccccc21` yielded an INHIBITION of 3.5%.
In the case of `NC(=O)c1ccc(C(=O)N2CCCCC2Cn2cccn2)s1` (centres undefined), the INHIBITION was 53.9%.
Compound `CCc1nnc2n1CCN(CC(=O)N1CCc3ccccc3C1)C2` has an INHIBITION of 59.7%.
Compound `CC(C)c1cc(NCC(O)CO)n2nccc2n1` (centres undefined) has an INHIBITION of 36.8%.
With `COc1c(CNCc2nnc3n2CCCCC3)c(C(C)C)nn1C` the INHIBITION was 27.9%.
`COc1ccc(OCc2cc(C(=O)N3CCN[C@H](C)C3)n[nH]2)c(Cl)c1` showed an INHIBITION of 65.1%.
`Cn1cc(C2CCCN2CCCn2c(=O)oc3ccccc32)cn1` (centres undefined) showed an INHIBITION of 1.84%.
With `Cn1nc(C2CCN(C(=O)Cc3cccc(F)c3)CC2)c2cccnc21` the INHIBITION was 46.6%.
`CCc1nnc(CN(C)Cc2cccc(C(=O)Nc3cnn(C)c3)c2)o1` showed an INHIBITION of 28.7%.
Compound `O=C(CCc1ccsc1)NS(=O)(=O)Cc1ccon1` has an INHIBITION of 55.4%.
With `CCc1noc(C(C)N2CCC(C)CC2)n1` (centres undefined) the INHIBITION was 2.97%.
Work on `O=C(N1CCOCC1)N1C2CCC(O)(CC2)C1CN1CCOCC1` (centres undefined) yielded an INHIBITION of 44.2%.
`Cn1cnc2c1C(COCC1CCOCC1)CN(C(=O)C1CC=CC1)C2` (centres undefined) was tested, and the INHIBITION was 45.1%.
In the case of `Cn1cc(CN2CC[C@H]3O[C@H](C(=O)Nc4cnccn4)CC[C@H]32)cn1`, the INHIBITION was 30.3%.
For `O=C1CCC2(CCC(NCc3ccsc3)CC2)N1Cc1ccccc1` (centres undefined), the INHIBITION was 29.7%.
For `COc1c(C2CCCN2C(=O)c2ccc3[nH]cnc3c2)c(C)nn1C` (centres undefined), the INHIBITION was -2.19%.
With `CN1[C@@H](C(=O)NCC2CC2)C[C@@H]2CN(Cc3ccsc3)C[C@@H]21` the INHIBITION was -9.74%.
With `CN(C(=O)c1ccc(C#N)cc1)C1CCN(c2ccccn2)CC1` the INHIBITION was -39.5%.
With `CCOc1ccc(S(=O)(=O)N(C)Cc2cnn(CC)c2)cc1` the INHIBITION was 55.7%.
For `Cc1cccc(CN2CC[C@H]3C[C@@H](C)O[C@@H]3C2)n1`, the INHIBITION was 76.5%.
In the case of `O=C(Cc1n[nH]c(-c2cncc(Br)c2)n1)NCc1ccncc1`, the INHIBITION was 29.4%.
Compound `Cc1cc(C(=O)NCCC2CN(C)CCO2)c2cccc(C)c2n1` (centres undefined) has an INHIBITION of 45.9%.
In the case of `Cc1ccc(N2CCCC(NCC(=O)Nc3cc(C)nn3C)C2)nn1` (centres undefined), the INHIBITION was 21%.
`Cc1ccc2nnc(C(=O)NCC3CCCC3)nc2c1` was tested, and the INHIBITION was -4.01%.
`COc1ncc(CN(C)C(C)c2cccnc2)cn1` (centres undefined) showed an INHIBITION of 5.85%.
Work on `Cc1cc(NC(=O)C(C)Nc2cccc(COCc3ccco3)c2)on1` (centres undefined) yielded an INHIBITION of 39.5%.
Work on `Cc1cccc(C(=O)N2C[C@@H]3CCN(c4cccnc4)C[C@@H]3C2)c1` yielded an INHIBITION of 23.3%.
`Nc1cc2c(nn1)CCN(C(=O)CCC1CCCCC1)C2` was tested, and the INHIBITION was 62.6%.
`CCC1CN(CC(=O)NCCN(CC)CC)c2ccccc2S1` (centres undefined) showed an INHIBITION of 19.4%.
`Cc1ccc(C(=O)N2CCN(CCc3ccccc3)CC2)c(=O)[nH]1` was tested, and the INHIBITION was -6.45%.
Compound `Cc1ccc(C(C)N(C)Cc2nc3c(cnn3C)c(=O)[nH]2)c(C)c1` (centres undefined) has an INHIBITION of 8.315%.
`O=S(=O)(c1ccc(-c2cnco2)cc1)N1CCC2(CCCNC2)C1` (centres undefined) showed an INHIBITION of 35.7%.
`CC(=O)Nc1cccc2c1ccn2CC(=O)Nc1n[nH]c(CC(C)C)n1` showed an INHIBITION of 71.3%.
For `O=C([C@H]1CCCO1)N1CCN(CCn2cccn2)c2ncccc2C1`, the INHIBITION was 30.3%.
In the case of `CCN1CCC2(CC1)OCCN2C(=O)c1ccc(OC)c(Cl)c1`, the INHIBITION was 45%.
Work on `O=C(CCC(=O)N1CCCC1c1ccsc1)N1CCOCC1` (centres undefined) yielded an INHIBITION of 7.24%.
Work on `Cc1ccc(C(=O)NCCCn2cncn2)c(=O)[nH]1` yielded an INHIBITION of 4.41%.
`CC(C)CC(=O)NS(=O)(=O)c1ccc2c(c1)OCCCO2` showed an INHIBITION of -7.81%.
In the case of `COC(=O)C1CCN(C(=O)Cn2nc(C)nc2-c2ccccc2)CC1`, the INHIBITION was -3.48%.
Work on `CN(CCNc1cc(N2CCCC2CO)ncn1)Cc1ccccc1` (centres undefined) yielded an INHIBITION of -21.2%.
`Cc1cnn(CCCNC(=O)NC(C)C(=O)Nc2ccccc2)c1` (centres undefined) gave an INHIBITION of 68.8%.
`COCC1CN(S(=O)(=O)Cc2ccc(C)cc2)Cc2c1cnn2C` (centres undefined) gave an INHIBITION of -0.554%.
`COc1ncccc1NC(=O)N(C1CC1)C(C)C(C)C` (centres undefined) was tested, and the INHIBITION was 31.3%.
Work on `c1ccc(-n2ccc(CN3CCOC(Cn4cncn4)C3)n2)cc1` (centres undefined) yielded an INHIBITION of 7.08%.
`Cc1c(-c2cc(C(F)(F)F)nc(N3CCC(N)CC3)n2)cnn1C` gave an INHIBITION of 50.8%.
Compound `CC(C)COC(C)C(=O)NCCNS(C)(=O)=O` (centres undefined) has an INHIBITION of 2.29%.
`CO[C@@H]1CO[C@@]2(CCN(C(=O)COc3ccccc3C)C2)C1` gave an INHIBITION of 71%.
`O=S(=O)(C/C=C/c1ccccc1)Cc1nc(C2CC2)no1` gave an INHIBITION of 45%.
`CC/N=c1\nc(NCC)nc2n1C(O)(Nc1cc(Cl)ccc1Cl)CS2` (centres undefined) showed an INHIBITION of 56%.
With `O=C1CNc2ncnc(NCc3cccs3)c2N1` the INHIBITION was -25.5%.
For `COC(=O)CC1CCN(C(=O)c2ccc(-n3nnnc3C)cc2)CC1`, the INHIBITION was 27%.
Work on `Cc1c(COC(C)C)cccc1NC(=O)N1CCC(N2CCCC2)C1` (centres undefined) yielded an INHIBITION of 36.3%.
`O=C(NCCc1noc(C2CCCC2)n1)c1cn2ccsc2n1` showed an INHIBITION of 47.2%.
For `Cc1nc(-c2nnc[nH]2)sc1C(=O)N1CCCC1c1ccsc1` (centres undefined), the INHIBITION was 72.5%.
Work on `COCCNC(=O)Nc1ccc(-c2nc(C(C)C)no2)cc1` yielded an INHIBITION of -36.4%.
`Cc1c[nH]c(C2CN(Cc3ccccc3C(=O)O)CCO2)n1` (centres undefined) showed an INHIBITION of 26.7%.
Compound `O=C(c1cnccn1)N1C[C@@H]2CCN(c3cccnc3)C[C@@H]2C1` has an INHIBITION of 41.6%.
Work on `NC(=O)CSCC(=O)NC1(c2cccc(Br)c2)CC1` yielded an INHIBITION of 8.99%.
`COc1cc(C)c(C2CC(=O)NCc3nc4sccn4c32)cc1C` (centres undefined) showed an INHIBITION of -9.18%.
`NC(=O)c1ccc(N2CCN(Cc3c(Cl)cncc3Cl)CC2)nc1` was tested, and the INHIBITION was 30.7%.
With `CN(Cc1cc2n(n1)CCN(C(=O)c1cccnc1)C2)Cc1nccs1` the INHIBITION was -10.6%.
Compound `CNc1cc(C2CN(C(=O)c3cscn3)CCO2)nc(C)n1` (centres undefined) has an INHIBITION of 26.7%.
For `Fc1ccc(NCc2ccncc2)c(OC(F)F)c1`, the INHIBITION was 73.2%.
Compound `CC1CCCN(Cc2c(C3CC3)[nH]c3ncccc23)C1` (centres undefined) has an INHIBITION of 19.6%.
